Pf Dd2 inh – inhibitors of Plasmodium falciparum Dd2 growth. 4.3% of 120,000 active. Potency, µM (highest dose often 28.9 µM), without a hit: at the highest dose activity, negative = inhibition, most hits filed as inhibitors. P. falciparum Dd2 growth, SYBR Green, 72 h; active = well fitted inhibition curve with a large enough effect;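 also: plate controls were DMSO vehicle for no effect and reference drug for full effect; nearly all actives have a fitted effect of over 65% in size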
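Readout: SYBR Green fluorescence, 485 nm excitation, 535 nm emission, after ~16 h lysis at 37C. Before that, Dd2-infected red cells (2.5% hematocrit) grew 72 h with compound, 29 uM top final concentration.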
Active calls of the source: *; [ ] = another dose, or the depositor's remark. The sample as a whole holds a higher share of hits than the screen did. Potency is read from the fitted curve at half-maximal effect.

Screening COc1ccccc1N1CCN(Cc2cc(COC(C)C)c3cccnc3c2O)CC1 returned Pf Dd2 inh 1.6µM*.
`OCCC1CN(c2nc(-c3ccccc3)nc3c2CCC3)CCN1C1CCCC1` (stereo not drawn) gave Pf Dd2 inh 10µM*.
`Cc1ccc(-c2cn3c(n2)N(C(=O)c2cnn4cccnc24)CCC3)cc1` gave Pf Dd2 inh -6%.
`O=C(Nc1cccc(F)c1)[C@@H]1C[C@@H](c2ccc(F)cc2)N([S+](=O)([O-])c2ccccc2)C1` gave Pf Dd2 inh -27%.
Screening O=C1Nc2ccc(-c3cccc(C(F)(F)F)c3)cc2C(=O)N2CCN(C(=O)[C@@H]3CSCN3)C[C@H]12 returned Pf Dd2 inh inactive.
`CN1CC(=O)N(C2CCCC2)Cc2c(NCC3CC3)ncnc21` gave Pf Dd2 inh 8%.
`CCOc1ccccc1CN1CCC2(CCN(CCC(C)C)CC2)Oc2ccccc21` gave Pf Dd2 inh 1µM*.
Screening Cc1ccc(S(=O)(=O)NC[C@H]2O[C@@H](CO)[C@@H](O)[C@H]2N2CCN(c3ccccn3)CC2)cc1 returned Pf Dd2 inh -23%.
`CCN(Cc1ccccc1)S(=O)(=O)c1ccc(F)c(C(=O)Nc2cc(C)ccc2OC)c1` gave Pf Dd2 inh 24%.
For Cc1ccc(-c2nnc(C3CN(C(=O)c4n[nH]c5ccccc45)CC34CCOCC4)o2)cc1 (stereo not drawn) the results were Pf Dd2 inh 8.9µM*.
Screening CO[C@@](C(=O)N1CCOC[C@H]1c1ncc(-c2ccccc2)[nH]1)(c1ccccc1)C(F)(F)F returned Pf Dd2 inh inactive.
For COc1cccc(S(=O)(=O)N2CCC(c3noc(-c4cccnc4)n3)C2)c1 (stereo not drawn) the results were Pf Dd2 inh 30%[5.79 µM].
For CCCn1cc(-c2ccncc2)cc1C(=O)N1CCN(c2ccccc2OC)CC1 the results were Pf Dd2 inh 4µM*.
Screening CCN(CC)CCN(C(=O)c1ccco1)c1nc2ccc(Cl)cc2s1 returned Pf Dd2 inh -5%.
`CCOc1ccccc1NC(=O)c1c(NC(=O)c2cccc(C)c2)sc2c1CCCC2` gave Pf Dd2 inh 8.9µM*.
CCC(c1cnn(C)c1)n1ccnc1-c1ccc(SC)cc1 (stereo not drawn) was read as Pf Dd2 inh -8%.
For COc1ccc(/C=C/CN2CCC(CCC(=O)Nc3ccccc3Cl)CC2)cc1 the results were Pf Dd2 inh -9%.
COc1ccc(Cn2c(SCc3ccc(C(=O)NCc4cccs4)cc3)nc3ccncc32)cc1 was read as Pf Dd2 inh 7.9µM*.
`C[S+](=O)([O-])N1C[C@H](C(=O)N2CCN(c3ccccn3)CC2)C[C@@H]1c1ccc(F)cc1` gave Pf Dd2 inh inactive.
Screening COc1ccc(-c2noc(-c3cccn3CC(=O)N3CCN(c4ccc(F)cc4)CC3)n2)cc1F returned Pf Dd2 inh -8%.
For CCn1ccc(C(=O)N2CCCC(c3nc(-c4ccccc4)no3)CCNC(=O)CC2)n1 (stereo not drawn) the results were Pf Dd2 inh inactive.
Screening CN1Cc2ccccc2-n2ccnc2C12CCN(C(=O)c1ccc(F)cc1)CC2 returned Pf Dd2 inh 1%[5.79 µM].
Screening Cc1cc(C(=O)N2CCCC(c3[nH]ccc3C(N)=O)C2)c(C)n1Cc1ccco1 (stereo not drawn) returned Pf Dd2 inh inactive.
Screening COc1ccc(CN(C(=O)Nc2cccc(OC)c2)C2CCN(C(C)=O)CC2)cc1 returned Pf Dd2 inh -5%.
Screening CN1CCN(c2nc3c(c(=O)[nH]2)CCN(Cc2ccc4cc[nH]c4c2)CC3)CC1 returned Pf Dd2 inh inactive[5.79 µM].
Screening Cn1c(CO[C@H]2CN(Cc3ccc(S(C)(=O)=O)cc3)C[C@H]2F)nc2ccccc21 returned Pf Dd2 inh -6%[44.1 µM].
Clc1ccc(CN2CCN(c3ncnc4sc5c(c34)CCCC5)CC2)cc1Cl was read as Pf Dd2 inh 44%.
Screening Cc1ccsc1CN1CCCC(CO)CCNC(=O)CC1 (stereo not drawn) returned Pf Dd2 inh -15%.
O=C(NCc1ccc(F)cc1)c1ccc2c(c1)N(Cc1ccc(F)cc1Cl)C(=O)CS2 was read as Pf Dd2 inh inactive.
For CC(C)CCNC(=O)c1cnc2n1CCN(Cc1ccccc1F)CC2 the results were Pf Dd2 inh -17%[44.1 µM].
Screening CCSc1ncc(Cl)c(C(=O)Nc2cccc(Cl)c2)n1 returned Pf Dd2 inh 24%.
`COc1ccc(-c2cc(C[C@H]3CNCC[C@H]3CC(=O)NCc3cccnc3)no2)cc1` gave Pf Dd2 inh -8%[44.1 µM].
Cc1nc(-c2c3n(c(=O)n(CC(=O)Nc4cccc(Cl)c4)c2=O)CCCCC3)no1 was read as Pf Dd2 inh -14%.
`Cc1cccc(CN2CCCC(O)(CNCc3cccc(F)c3)C2=O)c1` (stereo not drawn) gave Pf Dd2 inh -6%.
COc1ccc(-c2cn3c(n2)CO[C@@H](CNS(C)(=O)=O)C3)cc1 was read as Pf Dd2 inh inactive.
Screening CCOc1ccccc1NC(=O)N1CCCC(c2nc(-c3cnccn3)no2)CCNC(=O)CC1 (stereo not drawn) returned Pf Dd2 inh -22%.
`CN1C(=O)C2(c3ccccc31)N(c1ccc(F)c(Cl)c1)C(=O)CS2(=O)=O` (stereo not drawn) gave Pf Dd2 inh -15%.

High-throughput results from PubChem.
